In PubChem BioAssay (Tox21):
Records with an inconclusive call do not appear. Entries that show only a call come without a potency. Calls of active or inactive are those of the source. Calls follow the shape of the dose curve; as a rule, active = well fitted cell-killing curve with a large enough effect in the repeat runs; inconclusive = weak or mixed curves; inactive = flat fitted curve, though single readings scatter.

Assay: qHTS assay to identify small molecule antagonists of the TGF-beta/Smad signaling pathway - cell viability counter screen (AID 1346824); also: nearly all actives have a fitted effect of over 50% in size
Conditions: SBE-bla HEK293T viability, CellTiter-Glo luminescence; series mostly up to 76.8 µM
Excerpt: U.S. Tox21 Program National Center for Advancing Translational Sciences [NCATS] NIH Chemical Genomics Center [NCGC] U.S. Environmental Protection Agency [EPA] National Institutes of Environmental Health Sciences [NIEHS] National Toxicology Program [NTP] U.S. Food and Drug Administration [FDA] Tox21 Assay Overview: Transforming growth factor beta (TGF-beta) superfamily consists of a large number of structurally related dimeric proteins that act as hormones or local mediators in regulating a wide range of biological functions. This superfamily includes TGF-betas themselves, the bone morphogenetic proteins (BMPs) and the activins. These ligands induce oligomerization of serine/threonine receptor kinases and phosphorylate the cytoplasmic signaling molecules of Smad protein family. CellSensor SBE-bla HEK 293T cell line (Life Technologies, Carlsbad, CA), responsive to TGF-beta was used to screen Tox21 10K compound library for identification of agonists/antagonists of the Smad signaling pathway. This cell line contains a beta-lactamase reporter gene under control of the Smad binding element (SBE) stably integrated into HEK 293T cells. Also cytotoxicity of the compounds was tested in parallel by measuring the cell viability using CellTiter-Glo assay system in the same wells.
Tox21 Assay Protocol Summary: SBE-bla HEK 293T cells were dispensed at 4,000/well in 5 uL of assay medium into black wall/clear-bottom 1536-well plates using a Multidrop Combi (ThermoFisher Scientific, Waltham, MA) dispenser. After the assay plates were incubated at 37 C and 5% CO2 for an overnight, 23 nL of compounds dissolved in DMSO, positive controls or DMSO only was transferred to the assay plate by a Pintool station (Kalypsys, San Diego, CA). Compound transfer was followed by the addition of 1 uL of 0.25 ng/mL TGF-beta1 or assay buffer using two separate tips of Flying Reagent Dispenser (FRD, Aurora Discovery, San Diego, CA). The assay plates were incubated at 37 C and 5% CO2 for 5 hr. One uL of LiveBLAzer B/G FRET substrate (Life Technologies) was added using a Flying Reagent Dispenser (FRD, Aurora Discovery, San Diego, CA) and the plates were incubated at room temperature for 2 hr. Fluorescence intensity (405 nm excitation, 460 nm and 530 nm emissions) was measured using an Envision plate reader (PerkinElmer, Shelton, CT). For cytotoxicity read, 4 uL of CellTiter-Glo reagent (Promega Corporation, Madison, WI) was added to each well of the assay plates using FRD. After 30 min incubation at room temperature, the luminescence intensity was measured using ViewLux plate reader (PerkinElmer).

SMILES | Potency
CC/C(C)=N/O | inactive
CCc1cccc(CC)c1N | inactive
CC(C)(C)NC[C@H](O)COc1nsnc1N1CCOCC1 | inactive
C=CC(C)(C)C | inactive
NC1CCCCC1N (stereo not given) | inactive
CC(=O)Nc1ccc(CC(=O)O)cc1 | inactive
OB(O)O | inactive
Nc1cccc(N)n1 | inactive
COc1ccccc1[N+](=O)[O-] | inactive
NC(N)=S | inactive
Cc1ccncc1 | inactive
CC(=O)CC(=O)N(C)C | inactive
Cc1cc(C)c(O)c(C)c1 | inactive
O=[N+]([O-])c1cc(C(F)(F)F)ccc1Cl | inactive
COC(=O)/C=C\C(=O)OC | inactive
CC[N+](CC)(CC(=O)Nc1c(C)cccc1C)Cc1ccccc1 | inactive
COCN(COC)c1nc(N(COC)COC)nc(N(COC)COC)n1 | inactive
N[C@@H](Cc1cc(I)c(Oc2ccc(O)c(I)c2)c(I)c1)C(=O)O | inactive
CCCCCC(C)=O | inactive
Brc1ccc(Oc2ccc(Br)cc2)cc1 | inactive

SMILES | Potency
O=C1CCCCCCCCCCC1 | inactive
OCC(CO)(CO)CO | inactive
CCCOC(=O)NCCCN(C)C | inactive
Cc1ncc(CO)c(CO)c1O | inactive
Nc1cccc(C(F)(F)F)c1 | inactive
COc1c(Cl)ccc(Cl)c1C(=O)O | inactive
CC(=O)OCCC(C)C | inactive
C=C1C[C@]23C[C@@]1(O)CC[C@H]2[C@@]12C=C[C@H](O)[C@@](C)(C(=O)O1)[C@H]2[C@@H]3C(=O)O | inactive
CCCCCNCCCCC | inactive
COc1ccc([C@@H]2CC(=O)c3c(O)cc(O[C@@H]4O[C@H](CO[C@@H]5O[C@@H](C)[C@H](O)[C@@H](O)[C@H]5O)[C@@H](O)[C@H](O)[C@H]4O)cc3O2)cc1OC | inactive
CCn1cc(C(=O)O)c(=O)c2cc3c(cc21)OCO3 | inactive
CC(O)CNCC(C)O (stereo not given) | inactive
CCCCC(CC)COC(=O)c1ccc(C(=O)OCC(CC)CCCC)cc1 (stereo not given) | inactive
CCCOCC(C)O (stereo not given) | inactive
Cc1ccccc1Cl | inactive
CS(=O)(=O)c1ccc(Cl)cc1 | inactive
CN1Cc2c(N)cccc2C(c2ccccc2)C1 (stereo not given) | inactive
CCc1cccc(O)c1 | inactive
Cc1ccc(C)c(S(=O)(=O)O)c1 | inactive
Cc1ccc([N+](=O)[O-])cc1N | inactive
